In PubChem BioAssay AID720597 (Broad Institute, 2013):
Entries with a potency or affinity are not part of this list. Activity calls are given as the source filed them.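 Rule for the calls: active = fitted half-maximal dose no more than twice the top valid tested dose, for compounds that lower signal; inconclusive = fit invalid, or curve flat with activity between -70 and -30; inactive = potency past limit, curve flat within ±30, or signal increasing.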

Target: NAD-dependent protein deacylase sirtuin-5, mitochondrial (Homo sapiens) (UniProt Q9NXA8)
Test: SIRT5 deacylase inhibitors, dose response, biochemical, fluorescence imaging, cherry-pick, set 6 (AID 720597);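 note: lower AMC signal can also come from blocking the trypsin step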

Sequence of NAD-dependent protein deacylase sirtuin-5, mitochondrial (Homo sapiens) (Q9NXA8 whole entry, looked up): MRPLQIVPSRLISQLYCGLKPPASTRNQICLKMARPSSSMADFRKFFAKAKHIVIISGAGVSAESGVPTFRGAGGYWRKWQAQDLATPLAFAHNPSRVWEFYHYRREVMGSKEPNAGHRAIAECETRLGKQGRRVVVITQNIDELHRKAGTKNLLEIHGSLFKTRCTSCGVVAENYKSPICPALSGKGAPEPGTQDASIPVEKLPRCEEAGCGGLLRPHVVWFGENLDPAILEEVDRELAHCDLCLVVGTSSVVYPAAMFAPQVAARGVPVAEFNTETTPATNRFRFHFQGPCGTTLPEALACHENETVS

Compound | outcome
COc1ccc(S(=O)(=O)Nc2ccc3c(c2)C(=O)N([C@H](C)CO)C[C@@H](C)[C@H](CN(C)Cc2ccc(C(F)(F)F)cc2)OCCCC[C@H](C)O3)cc1 | inactive
O=C(c1ccc(F)cc1)N1CC(=O)N2[C@H](C1)[C@H](c1ccc(C#CCC3CCCC3)cc1)[C@@H]2CO | inactive
O=C(NCC[C@H]1CC[C@@H](NC(=O)Nc2cc(F)ccc2F)[C@H](CO)O1)Nc1ccc(F)cc1 | inactive
O=C(NCC[C@H]1CC[C@H](NS(=O)(=O)c2cccc(F)c2)[C@H](CO)O1)C1CCOCC1 | inactive
CC(C)NC(=O)N[C@H]1CC[C@H](CCNC(=O)C2CCCC2)O[C@@H]1CO | inactive
C[C@@H]1CN([C@@H](C)CO)C(=O)Cc2cc(NS(=O)(=O)c3ccc(F)cc3)ccc2O[C@@H]1CN(C)Cc1ccc(C(F)(F)F)cc1 | inactive
COc1ccc(S(=O)(=O)Nc2ccc3c(c2)C(=O)N([C@H](C)CO)C[C@@H](C)[C@H](CN(C)S(=O)(=O)c2ccccc2)OCCCC[C@H](C)O3)cc1 | inactive
C[C@@H]1CN([C@H](C)CO)C(=O)c2cc(NS(=O)(=O)c3cn(C)cn3)ccc2O[C@H]1CN(C)C(=O)Nc1ccccc1 | inactive
COc1ccccc1-c1ccc2c(c1)O[C@@H](CN(C)S(=O)(=O)c1ccccc1)[C@H](C)CN([C@@H](C)CO)S2(=O)=O | inactive
CN(C)Cc1cn(CC[C@H]2CC[C@@H](NC(=O)Nc3ccccc3F)[C@@H](CO)O2)nn1 | inactive
C[C@H](CO)N1C[C@H](C)[C@@H](CN(C)Cc2ccccc2C(F)(F)F)OCc2ccccc2-c2ccccc2C1=O | inactive
